# From PubChem BioAssay AID2283234 (EPA ToxCast)
# Inconclusive results are not listed. The source made the active and inactive calls. Rule for the calls: active = hit-call score of the fitted dose curve at least 0.9, where 1 is the maximum; inconclusive = response in the unintended direction; inactive = score below 0.9.
# Biological target: human Dual Specificity Styrosine-Phosphorylation-Regulated Kinase 1A (DYRK1a), DYRK1A (gene 1859) (UniProt Q13627)
# Test: NVS_ENZ_hDYRK1a: NovaScreen (NVS) Enzymatic Assay for human Dual Specificity Styrosine-Phosphorylation-Regulated Kinase 1A (DYRK1a)
# Method: NVS_ENZ_hDYRK1a is a biochemical, single-readout assay that uses extracted gene-proteins in a cell-free assay. Measurements were taken 1 hour after chemical dosing in a 96-well plate.NVS_ENZ_hDYRK1a is one of one assay component(s) measured or calculated from the NVS_ENZ_hDYRK1a assay. It is designed to make measurements of enzyme activity, a form of enzyme reporter, as detected with fluorescence intensity signals by Fluorescence and electrophoretic mobility shift technology.Data from the assay component NVS_ENZ_hDYRK1a was analyzed into 1 assay endpoint. This assay endpoint, NVS_ENZ_hDYRK1a, was analyzed in the positive analysis fitting direction relative to DMSO as the negative control and baseline of activity. Using a type of enzyme reporter, loss-of-signal activity can be used to understand changes in the enzymatic activity as they relate to the gene DYRK1A. Furthermore, this assay endpoint can be referred to as a primary readout, because this assay has produced multiple assay endpoints where this one serves a enzymatic activity function. To generalize the intended target to other relatable targets, this assay endpoint is annotated to the kinase intended target family, where the subfamily is dual-specific kinase.
# Binding assays used specific radioligands (tritiated, iodinated) with non-radioactive competitive displacement ligands in agonist or antagonist protocols (as indicated) and various reference compounds and inhibitors to titrate specific binding to receptors and transporters. Most enzyme assays (CYPs, kinases, phosphatases, proteases, HDACs) used recombinant protein and specific substrates (fluorescence mostly, some colorimetric and radioactive) and inhibitors, followed by a biochemical separation of substrate and product. All assays for the biochemical HTS were initially run in duplicate at a single concentration (10 uM for CYP450 assays and 25 uM for all others). […] Each assay was run with positive and negative controls, and concurrent controls on every plate. The follow-up (secondary) screen tested active chemical-pairs in concentration series, as well as a few additional assays not tested in the primary screen, some selected negative inactives, and several cases re-run in the concentration series for confirmatory purposes.
Compound,AC50,outcome
S=C([S-])NCCNC(=S)[S-].[Mn+2],6.02 µM (active),
CC(C)(C)[C@@H](O)[C@@H](Cc1ccc(Cl)cc1)n1cncn1,,inactive
O=C(O)C1(C(=O)Nc2ccc(Cl)cc2Cl)CC1,5.11 µM (active),
N#CSCSc1nc2ccccc2s1,,inactive
S=C(S)NCCNC(=S)S.[Mn+2].[S-]C([S-])=NCCN=C([S-])[S-].[Zn+2],1.39 µM (active),
